Consider 4 compounds from PubChem BioAssay (EPA / NIEHS).

Assay [1] concerns the target human Peroxisome Proliferator-activated Receptor alpha (PPARa), PPARA (gene 5465) (UniProt Q07869). The experiment in a line: ATG_PPARa_TRANS: Attagene TRANS-FACTORIAL HepG2 Assay for human Peroxisome Proliferator-activated Receptor alpha (PPARa) (AID 2283001).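 For AC50: potency for gain of reporter signal over DMSO so agonist or activator.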 Put shortly: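 Reporter transcripts from GAL4-UAS units in transfected HepG2 were quantified 24 h after dosing. Detection used reverse transcription, PCR, fluorescent primer extension and capillary electrophoresis, with DMSO as baseline.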

Assay [2] has as its target human Peroxisome Proliferator-activated Receptor delta (PPARd), PPARD (gene 5467) (UniProt Q03181). The experiment in a line: ATG_PPARd_TRANS: Attagene TRANS-FACTORIAL HepG2 Assay for human Peroxisome Proliferator-activated Receptor delta (PPARd) (AID 2283002). Summed up: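 Transient HepG2 transfection (multiple GAL4-UAS RTUs, chimeric receptor-Gal4); 24 h dosing; total RNA → oligo(dT) RT → PCR → 6-FAM primer extension → HpaI cut → CE. Positive direction vs DMSO.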

Read-out in assay [3]: Intercellular Adhesion Molecule 1 (ICAM1), ICAM1 (gene 3383)
The experiment in a line: BSK_3C_ICAM1: BioMAP Diversity Plus: 3C Assay for Intercellular Adhesion Molecule 1 (ICAM1) Biomarker Activity (AID 2283003; active = hit-call score of the fitted dose curve at least 0.9, where 1 is the maximum; inactive = score below 0.9). The note with it: primary human endothelial cells (HUVEC); actives raise or lower the signal. Summed up:
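Primary human umbilical vein endothelial cells in the BioMAP 3C system were exposed to chemicals for 24 h, then ICAM-1 was quantified by ELISA. Activity was fitted bidirectionally against the DMSO negative control baseline.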

A short description of assay [4]: BSK_3C_Proliferation: Cell Proliferation Assessment in the BioMAP Diversity Plus: 3C Assay (AID 2283006; active = hit-call score of the fitted dose curve at least 0.9, where 1 is the maximum; inactive = score below 0.9;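 for AC50: potency may reflect either rise or fall in cell number versus DMSO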). The note with it: primary human endothelial cells (HUVEC). Summed up: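 Human umbilical vein endothelial cells were grown sub-confluent and exposed to chemical for 48 h, then fixed with 10% TCA and stained with 0.1% sulforhodamine B; absorbance at 560 nm gave relative cell number, fitted bidirectionally against DMSO baseline.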

Assay [5] addresses Nuclear receptor subfamily 1 group I member 2 (Homo sapiens) (UniProt O75469). The assay is described as follows: ATG_PXR_TRANS: Attagene TRANS-FACTORIAL HepG2 Assay for human Pregnane X Receptor (PXR) (AID 2283008). Put shortly: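 HepG2 cells transiently transfected with GAL4-UAS reporter units and PXR-Gal4 chimera, exposed 24 h. Reporter mRNA quantified by RT-PCR, fluorescent labelling, HpaI digestion and capillary electrophoresis; gain of signal vs DMSO.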

Assay [6] addresses human RAR-related Orphan Receptor gamma (RORg), RORC (gene 6097) (UniProt P51449). The assay is described as follows: ATG_RORg_TRANS: Attagene TRANS-FACTORIAL HepG2 Assay for human RAR-related Orphan Receptor gamma (RORg) (AID 2283011).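 For AC50: potency for induction of reporter transcripts above DMSO so activators.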 Put shortly: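 Activity is scored as increase in GAL4-UAS reporter mRNA over DMSO, detected by fluorescent RT-PCR and capillary electrophoresis in HepG2 cells transiently expressing a RORg-Gal4 chimera, 24 h after dosing.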

In assay [7] the target is Retinoic acid receptor RXR-alpha (Homo sapiens) (UniProt P19793). The experiment in a line: ATG_RXRa_TRANS: Attagene TRANS-FACTORIAL HepG2 Assay for human Retinoid X Receptor alpha (RXRa) (AID 2283012). Summed up:
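HepG2 cells transiently transfected with multiplexed GAL4-UAS reporter units and chimeric NR-GAL4 fusions, dosed 24 h. Reporter mRNA measured by RT-PCR, FAM labelling, HpaI digestion and capillary electrophoresis; gain-of-signal fitted relative to DMSO baseline.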

Assay [8] concerns the target human Retinoid X Receptor beta (RXRb), RXRB (gene 6257) (UniProt P28702). The assay is described as follows: ATG_RXRb_TRANS: Attagene TRANS-FACTORIAL HepG2 Assay for human Retinoid X Receptor beta (RXRb) (AID 2283013). Put shortly:
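HepG2 cells transiently transfected with multiplexed reporter units driven by GAL4-UAS and exogenous chimeric NR-Gal4 proteins; treated 24 h. Reporter mRNA measured by RT-PCR, 6-FAM labelling and capillary electrophoresis; gain-of-signal fitted versus DMSO baseline.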

Assay [9] concerns the target human Thyroid Receptor alpha (THRa1), THRA (gene 7067) (UniProt P10827). The assay is described as follows: ATG_THRa1_TRANS: Attagene TRANS-FACTORIAL HepG2 Assay for human Thyroid Receptor alpha (THRa1) (AID 2283014). Summed up: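 First, HepG2 cells receive multiple GAL4-UAS reporter units and the chimeric receptor. They are then dosed for 24 h, after which RNA is reverse-transcribed, amplified, labelled, HpaI-cut and sized by capillary electrophoresis; gain relative to DMSO is scored.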

Read-out in assay [10]: E-selectin (Homo sapiens) (UniProt P16581)
The assay is described as follows: BSK_3C_Eselectin: BioMAP Diversity Plus: 3C Assay for Eselectin Biomarker Activity (AID 2283015; active = hit-call score of the fitted dose curve at least 0.9, where 1 is the maximum; inactive = score below 0.9;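 for outcome: cell surface E-selectin protein quantified by ELISA 24 h after dosing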). As to conditions: primary human endothelial cells (HUVEC); actives raise or lower the signal. Put shortly:
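Human vascular endothelium from umbilical vein is exposed to test chemicals for 24 h. E-selectin levels are read by ELISA and compared with DMSO controls.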

Read-out in assay [11]: Interleukin-1 alpha (IL1a), IL1A (gene 3552)
The experiment in a line: BSK_BE3C_IL1a: BioMAP Diversity Plus: BE3C Assay for Interleukin-1 alpha (IL1a) Biomarker Activity (AID 2283016; active = hit-call score of the fitted dose curve at least 0.9, where 1 is the maximum; inactive = score below 0.9). The note with it: primary human bronchial epithelial cells; actives raise or lower the signal. Summed up:
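Human primary bronchial epithelial cells (BE3C system) were dosed with compound and IL-1a measured by ELISA 24 h later. Activity was fitted bidirectionally against DMSO baseline; cytotoxicity was tracked in parallel cultures by SRB total-protein staining.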

Read-out in assay [12]: Monocyte Chemoattractant Protein-1 (MCP1), CCL2 (gene 6347)
The experiment in a line: BSK_3C_MCP1: BioMAP Diversity Plus: 3C Assay for Monocyte Chemoattractant Protein-1 (MCP1) Biomarker Activity (AID 2283017; active = hit-call score of the fitted dose curve at least 0.9, where 1 is the maximum; inactive = score below 0.9). The note with it: primary human endothelial cells (HUVEC); actives raise or lower the signal. Summed up:
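Endothelial cells from human umbilical vein are dosed with chemical, cultured 24 h, then assayed for MCP-1 by ELISA; both increases and decreases are modelled against DMSO controls.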

Read-out in assay [13]: Monocyte Chemoattractant Protein-1 (MCP1), CCL2 (gene 6347)
The experiment in a line: BSK_4H_MCP1: BioMAP Diversity Plus: 4H Assay for Monocyte Chemoattractant Protein-1 (MCP1) Biomarker Activity (AID 2283018; active = hit-call score of the fitted dose curve at least 0.9, where 1 is the maximum; inactive = score below 0.9). The note with it: primary human endothelial cells (HUVEC); actives raise or lower the signal. Put shortly: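 Human umbilical vein endothelial cells (4H system) dosed with chemical; MCP-1 measured by ELISA 24 h after dosing. Bidirectional curve fitting against DMSO negative control as baseline; parallel SRB total-protein staining tracks overt cytotoxicity.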

Read-out in assay [14]: Human Leukocyte Antigen - DR isotype (HLADR), HLA-DRA (gene 3122)
The experiment in a line: BSK_3C_HLADR: BioMAP Diversity Plus: 3C Assay for Human Leukocyte Antigen - DR isotype (HLADR) Biomarker Activity (AID 2283019; active = hit-call score of the fitted dose curve at least 0.9, where 1 is the maximum; inactive = score below 0.9;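 for outcome: ELISA of cell-surface HLA-DR on HUVEC 24 h after dosing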). The note with it: primary human endothelial cells (HUVEC); actives raise or lower the signal. Put shortly: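 Endothelial cells from human umbilical vein are treated with test chemical; after 24 h, HLA-DR levels are measured by ELISA. Data are fitted in both directions using DMSO as the baseline.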

Read-out in assay [15]: Interleukin-8 (IL8), CXCL8 (gene 3576)
The assay is described as follows: BSK_3C_IL8: BioMAP Diversity Plus: 3C Assay for Interleukin-8 (IL8) Biomarker Activity (AID 2283020; active = hit-call score of the fitted dose curve at least 0.9, where 1 is the maximum; inactive = score below 0.9). As to conditions: primary human endothelial cells (HUVEC); actives raise or lower the signal. Put shortly: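 Primary human umbilical vein endothelial cells (3C system) were exposed to test chemical for 24 h, then IL-8 was quantified by ELISA. Responses were fitted bidirectionally against DMSO vehicle as baseline.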

Read-out in assay [16]: Monokine induced gamma interferon (MIG), CXCL9 (gene 4283)
The experiment in a line: BSK_3C_MIG: BioMAP Diversity Plus: 3C Assay for Monokine induced gamma interferon (MIG) Biomarker Activity (AID 2283021; active = hit-call score of the fitted dose curve at least 0.9, where 1 is the maximum; inactive = score below 0.9). As to conditions: primary human endothelial cells (HUVEC); actives raise or lower the signal. Put shortly: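 Primary human umbilical vein endothelial cells in the 3C system were exposed to chemical for 24 h, after which MIG was quantified by ELISA. Activity was fitted bidirectionally against DMSO as negative control and baseline.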

In assay [17] the target is Peroxisome proliferator-activated receptor gamma (Homo sapiens) (UniProt P37231). The assay is described as follows: ATG_PPARg_TRANS: Attagene TRANS-FACTORIAL HepG2 Assay for human Peroxisome Proliferator-activated Receptor-gamma (PPARg) (AID 2283007). Summed up:
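Human hepatoma HepG2, transient MRTU transfection, 24 h treatment. mRNA reporter signal by RT-PCR plus capillary electrophoresis, fluorescence detection; fitted for increase over DMSO negative control.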

For assay [18], the target named is human Retinoic Acid Receptor gamma (RARg), RARG (gene 5916) (UniProt P13631). The experiment in a line: ATG_RARg_TRANS: Attagene TRANS-FACTORIAL HepG2 Assay for human Retinoic Acid Receptor gamma (RARg) (AID 2283009). Summed up:
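HepG2 cells transiently transfected with multiplexed reporter units expressing chimeric RARg-GAL4 and GAL4-UAS-driven reporters; 24 h compound exposure. Reporter mRNA quantified by RT-PCR with fluorescent labelling and capillary electrophoresis; gain-of-signal fitted relative to DMSO baseline.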

For assay [19], the target named is human RAR-related Orphan Receptor beta (RORb), RORB (gene 6096) (UniProt Q92753). The assay is described as follows: ATG_RORb_TRANS: Attagene TRANS-FACTORIAL HepG2 Assay for human RAR-related Orphan Receptor beta (RORb) (AID 2283010). Summed up: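 HepG2 cells were transiently transfected with multiplexed GAL4-UAS reporter units expressing chimeric nuclear receptor–GAL4 proteins, then dosed for 24 h. Reporter mRNA was quantified by RT-PCR with fluorescent labelling and capillary electrophoresis; gain of signal was fitted relative to DMSO.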

Each structure is given as a SMILES string. Records with an inconclusive call do not appear. The source made the active and inactive calls. Rule for the calls, unless noted: active = hit-call score of the fitted dose curve at least 0.9, where 1 is the maximum; inconclusive = response in the unintended direction; inactive = score below 0.9.

What is called AC50 is the concentration giving half of the maximal activity seen.

Chain of Peroxisome proliferator-activated receptor gamma (Homo sapiens) (P37231 whole entry, looked up): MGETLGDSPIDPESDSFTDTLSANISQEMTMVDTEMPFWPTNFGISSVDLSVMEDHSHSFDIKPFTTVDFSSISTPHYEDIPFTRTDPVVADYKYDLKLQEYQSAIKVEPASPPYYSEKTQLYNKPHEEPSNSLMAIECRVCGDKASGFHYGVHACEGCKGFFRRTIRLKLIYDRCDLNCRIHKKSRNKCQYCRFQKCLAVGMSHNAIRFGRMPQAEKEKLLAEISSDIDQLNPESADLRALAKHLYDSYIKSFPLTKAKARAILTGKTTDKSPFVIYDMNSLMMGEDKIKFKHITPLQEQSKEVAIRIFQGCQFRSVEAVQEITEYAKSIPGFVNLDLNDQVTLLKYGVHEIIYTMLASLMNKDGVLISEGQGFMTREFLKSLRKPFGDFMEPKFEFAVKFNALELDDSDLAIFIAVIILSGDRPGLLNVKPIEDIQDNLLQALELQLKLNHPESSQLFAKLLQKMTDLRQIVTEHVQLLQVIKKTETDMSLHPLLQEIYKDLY
Chain of human Thyroid Receptor alpha (THRa1), THRA (gene 7067) (P10827 whole entry, looked up, the tested form may be a part): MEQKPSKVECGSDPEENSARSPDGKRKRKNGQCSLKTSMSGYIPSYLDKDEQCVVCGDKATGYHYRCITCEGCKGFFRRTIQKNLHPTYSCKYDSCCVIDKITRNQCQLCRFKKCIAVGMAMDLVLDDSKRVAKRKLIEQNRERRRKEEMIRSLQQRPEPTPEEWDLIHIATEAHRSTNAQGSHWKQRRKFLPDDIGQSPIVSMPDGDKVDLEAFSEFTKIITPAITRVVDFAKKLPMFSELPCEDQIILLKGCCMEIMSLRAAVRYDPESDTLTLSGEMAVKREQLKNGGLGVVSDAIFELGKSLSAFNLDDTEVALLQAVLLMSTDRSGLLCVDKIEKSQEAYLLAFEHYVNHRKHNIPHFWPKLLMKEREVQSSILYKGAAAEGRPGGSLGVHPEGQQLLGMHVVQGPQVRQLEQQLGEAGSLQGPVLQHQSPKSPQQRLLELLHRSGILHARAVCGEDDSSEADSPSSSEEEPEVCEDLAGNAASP
Chain of human Peroxisome Proliferator-activated Receptor alpha (PPARa), PPARA (gene 5465) (Q07869 whole entry, looked up, the tested form may be a part): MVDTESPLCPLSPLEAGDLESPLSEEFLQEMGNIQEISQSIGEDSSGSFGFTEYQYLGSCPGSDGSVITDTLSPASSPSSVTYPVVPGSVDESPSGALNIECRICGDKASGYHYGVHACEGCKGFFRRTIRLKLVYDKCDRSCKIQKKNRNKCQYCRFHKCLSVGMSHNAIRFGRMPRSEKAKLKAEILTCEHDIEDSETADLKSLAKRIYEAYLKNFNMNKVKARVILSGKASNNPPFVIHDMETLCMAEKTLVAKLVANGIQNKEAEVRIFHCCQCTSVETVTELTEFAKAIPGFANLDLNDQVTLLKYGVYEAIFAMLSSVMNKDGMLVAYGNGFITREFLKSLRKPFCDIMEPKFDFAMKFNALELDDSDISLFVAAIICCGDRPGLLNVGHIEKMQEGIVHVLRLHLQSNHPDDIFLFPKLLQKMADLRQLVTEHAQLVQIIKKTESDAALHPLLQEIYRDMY
Chain of Retinoic acid receptor RXR-alpha (Homo sapiens) (P19793 whole entry, looked up, the tested form may be a part): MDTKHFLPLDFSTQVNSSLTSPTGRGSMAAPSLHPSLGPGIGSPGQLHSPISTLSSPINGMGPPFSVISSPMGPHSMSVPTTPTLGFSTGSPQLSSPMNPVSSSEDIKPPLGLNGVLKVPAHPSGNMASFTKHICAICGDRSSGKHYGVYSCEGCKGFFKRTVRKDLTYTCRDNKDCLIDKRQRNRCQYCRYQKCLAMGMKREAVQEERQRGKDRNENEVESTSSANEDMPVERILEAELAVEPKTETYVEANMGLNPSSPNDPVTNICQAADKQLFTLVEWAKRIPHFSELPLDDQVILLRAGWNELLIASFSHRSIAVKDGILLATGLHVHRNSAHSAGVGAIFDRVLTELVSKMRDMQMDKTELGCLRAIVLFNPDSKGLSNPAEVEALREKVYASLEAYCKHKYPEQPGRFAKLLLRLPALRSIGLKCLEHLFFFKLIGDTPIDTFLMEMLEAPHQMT
Chain of human Retinoid X Receptor beta (RXRb), RXRB (gene 6257) (P28702 whole entry, looked up, the tested form may be a part): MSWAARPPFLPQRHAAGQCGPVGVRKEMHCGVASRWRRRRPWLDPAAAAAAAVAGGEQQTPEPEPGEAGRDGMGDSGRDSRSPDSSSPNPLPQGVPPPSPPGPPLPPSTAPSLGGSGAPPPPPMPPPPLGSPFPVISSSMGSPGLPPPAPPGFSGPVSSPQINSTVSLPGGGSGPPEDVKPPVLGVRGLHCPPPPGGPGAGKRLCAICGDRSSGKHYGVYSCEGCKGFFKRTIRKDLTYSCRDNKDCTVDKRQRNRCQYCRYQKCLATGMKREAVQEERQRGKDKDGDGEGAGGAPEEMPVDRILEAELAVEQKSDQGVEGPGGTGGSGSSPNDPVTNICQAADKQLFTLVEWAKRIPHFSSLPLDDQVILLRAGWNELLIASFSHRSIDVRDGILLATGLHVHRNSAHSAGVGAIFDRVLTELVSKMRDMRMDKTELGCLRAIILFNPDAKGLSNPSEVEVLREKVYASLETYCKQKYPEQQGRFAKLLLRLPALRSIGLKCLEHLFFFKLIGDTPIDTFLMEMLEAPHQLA
Chain of human Peroxisome Proliferator-activated Receptor delta (PPARd), PPARD (gene 5467) (Q03181 whole entry, looked up, the tested form may be a part): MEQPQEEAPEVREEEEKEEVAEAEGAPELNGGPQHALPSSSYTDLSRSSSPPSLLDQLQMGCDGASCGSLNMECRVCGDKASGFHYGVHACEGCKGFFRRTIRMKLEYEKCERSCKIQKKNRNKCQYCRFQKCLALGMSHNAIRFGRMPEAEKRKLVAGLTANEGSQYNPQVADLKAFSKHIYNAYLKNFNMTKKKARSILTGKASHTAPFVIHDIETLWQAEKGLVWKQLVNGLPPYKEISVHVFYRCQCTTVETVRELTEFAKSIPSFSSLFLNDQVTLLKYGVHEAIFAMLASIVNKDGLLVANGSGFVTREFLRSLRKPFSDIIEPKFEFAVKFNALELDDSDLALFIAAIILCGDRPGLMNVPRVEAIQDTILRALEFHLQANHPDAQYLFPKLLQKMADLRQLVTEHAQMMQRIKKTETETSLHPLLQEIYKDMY
Chain of E-selectin (Homo sapiens) (P16581 whole entry, looked up): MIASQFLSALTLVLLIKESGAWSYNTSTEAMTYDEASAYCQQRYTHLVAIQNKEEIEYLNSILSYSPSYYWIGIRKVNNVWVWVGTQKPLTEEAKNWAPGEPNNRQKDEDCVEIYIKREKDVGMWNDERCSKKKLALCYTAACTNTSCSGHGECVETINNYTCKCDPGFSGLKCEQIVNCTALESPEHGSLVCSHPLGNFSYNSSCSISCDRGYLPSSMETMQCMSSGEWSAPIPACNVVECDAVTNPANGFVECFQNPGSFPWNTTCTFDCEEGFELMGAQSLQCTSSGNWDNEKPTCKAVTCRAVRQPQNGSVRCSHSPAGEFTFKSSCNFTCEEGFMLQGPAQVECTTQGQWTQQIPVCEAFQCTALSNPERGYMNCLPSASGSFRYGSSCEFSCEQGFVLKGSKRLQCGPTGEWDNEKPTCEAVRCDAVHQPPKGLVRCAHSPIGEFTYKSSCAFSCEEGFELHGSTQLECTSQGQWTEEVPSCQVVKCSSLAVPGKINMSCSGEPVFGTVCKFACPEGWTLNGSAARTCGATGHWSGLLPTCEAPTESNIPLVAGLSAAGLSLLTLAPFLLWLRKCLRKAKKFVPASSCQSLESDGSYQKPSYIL
Chain of human Retinoic Acid Receptor gamma (RARg), RARG (gene 5916) (P13631 whole entry, looked up, the tested form may be a part): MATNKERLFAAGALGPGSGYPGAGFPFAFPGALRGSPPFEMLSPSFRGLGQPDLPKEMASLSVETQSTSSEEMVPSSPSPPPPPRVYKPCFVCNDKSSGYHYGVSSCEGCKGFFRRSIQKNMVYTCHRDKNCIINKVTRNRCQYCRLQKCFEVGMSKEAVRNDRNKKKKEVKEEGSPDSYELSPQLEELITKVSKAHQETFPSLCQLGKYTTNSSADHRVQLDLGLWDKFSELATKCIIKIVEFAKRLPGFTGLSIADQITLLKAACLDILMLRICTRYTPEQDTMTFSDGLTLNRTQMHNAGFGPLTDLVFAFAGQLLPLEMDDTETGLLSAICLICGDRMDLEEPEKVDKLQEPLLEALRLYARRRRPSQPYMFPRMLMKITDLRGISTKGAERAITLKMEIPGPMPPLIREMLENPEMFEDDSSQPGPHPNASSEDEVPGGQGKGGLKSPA
Chain of Nuclear receptor subfamily 1 group I member 2 (Homo sapiens) (O75469 whole entry, looked up, the tested form may be a part): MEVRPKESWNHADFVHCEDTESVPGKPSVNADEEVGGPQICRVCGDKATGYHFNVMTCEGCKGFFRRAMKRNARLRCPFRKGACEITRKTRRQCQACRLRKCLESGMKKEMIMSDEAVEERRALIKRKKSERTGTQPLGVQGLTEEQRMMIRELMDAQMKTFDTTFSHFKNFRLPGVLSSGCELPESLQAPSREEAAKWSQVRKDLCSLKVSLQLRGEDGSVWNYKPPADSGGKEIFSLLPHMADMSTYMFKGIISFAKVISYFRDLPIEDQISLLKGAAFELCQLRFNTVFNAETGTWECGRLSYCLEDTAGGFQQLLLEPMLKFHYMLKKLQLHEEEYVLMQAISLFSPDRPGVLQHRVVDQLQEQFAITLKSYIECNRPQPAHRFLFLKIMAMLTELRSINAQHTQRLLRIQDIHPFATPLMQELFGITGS
Chain of human RAR-related Orphan Receptor gamma (RORg), RORC (gene 6097) (P51449 whole entry, looked up, the tested form may be a part): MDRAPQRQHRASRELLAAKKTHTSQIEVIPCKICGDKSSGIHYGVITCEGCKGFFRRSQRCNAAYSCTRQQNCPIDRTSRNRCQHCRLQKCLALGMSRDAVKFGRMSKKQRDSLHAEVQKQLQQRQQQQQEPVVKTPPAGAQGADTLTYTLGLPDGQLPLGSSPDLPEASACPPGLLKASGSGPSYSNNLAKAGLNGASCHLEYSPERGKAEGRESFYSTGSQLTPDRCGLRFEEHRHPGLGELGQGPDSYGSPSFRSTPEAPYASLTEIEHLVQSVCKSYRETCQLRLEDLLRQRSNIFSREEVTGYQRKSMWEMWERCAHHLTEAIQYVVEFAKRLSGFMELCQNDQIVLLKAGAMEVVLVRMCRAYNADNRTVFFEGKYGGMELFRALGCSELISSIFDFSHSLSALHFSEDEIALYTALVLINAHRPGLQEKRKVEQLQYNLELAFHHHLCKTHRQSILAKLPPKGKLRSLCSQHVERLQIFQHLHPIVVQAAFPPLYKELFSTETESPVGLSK

For `CCCCCCCCCCCO`, the AC50 in [1] is 100 µM (active); in assay [2] it was 166 µM (active); in assay [3], 36.8 µM (active); in [4], 34.2 µM (active); in [6], 159 µM (active); in [7], 179 µM (active). Moreover, the AC50 in assay [8] is 47.8 µM (active); in [10], 32 µM (active); in [14], 31 µM (active); in [15], 28.6 µM (active). Also, the compound was called inactive in [5], in [9], in [11], in assay [12], in [13] and in [16].

On to `CC1(C)NC(=O)N(c2ccc([N+](=O)[O-])c(C(F)(F)F)c2)C1=O`, for which the compound was classed as inactive in [1], in assay [3], in assay [4], in [17], in [18] and in assay [7]. Further, the compound was called inactive in [8], in [9], in assay [10], in [11], in [12] and in assay [13]. The outcome in [14] and in assay [15] was inactive.

Consider `Cc1cn([C@H]2C[C@H](N=[N+]=[N-])[C@@H](CO)O2)c(=O)[nH]c1=O`, for which the call in [1], in [2], in [4], in assay [5], in assay [7] and in assay [8] was inactive. In addition, the result in assay [10], in [11], in [12], in assay [13], in [14] and in [15] was inactive. Moreover, the outcome in [16] was inactive.

With `O=c1[nH]sc2ccccc12`, the result in assay [1], in [2], in assay [19], in assay [6], in assay [8] and in [9] was inactive. Besides, the concentration at half-maximal activity (AC50) was 18.2 µM (active) in assay [3]; 1.55 µM (active) in assay [4]; 13.5 µM (active) in assay [10]; 27.7 µM (active) in assay [11]; 11.7 µM (active) in [12]; 11.6 µM (active) in assay [13]. In addition, the AC50 in assay [14] is 5.39 µM (active); in assay [15], 14.4 µM (active).
